The values that follow come from PubChem BioAssay AID540317 (National Center for Advancing Translational Sciences (NCATS), 2011).

Screen size: about 390,000 compounds; about 2,200 (0.56%) were called active. Another 3% or so got no clear call; they are omitted. The sample as a whole holds a higher share of actives than the screen did. Unmarked numbers belong to inactive results. The call rests on the fitted dose curve; in most records, active means well fitted inhibition curve with a large enough effect; inconclusive means small, poorly fitted or top-dose-only effect; inactive means no such curve, though single readings can be large or run the other way.
Potency means the concentration at half of the fitted maximal effect.

In the test the target is Chromobox protein homolog 1 (Homo sapiens) (UniProt P83916). Nature of the test: HTS for Inhibitors of HP1-beta Chromodomain Interactions with Methylated Histone Tails. Further: nearly all actives have a fitted effect of over 70% in size. The following applies: AlphaScreen HP1-beta / biotin-H3K9me3 peptide binding; series mostly up to 114 µM; activity change, negative = inhibition: at the top concentration. An excerpt: As our understanding of epigenetics expands, it is becoming clear that players in this field are potential targets for drug development. This area of epigenetic therapy has established applications for the treatment of cancer and neurological diseases. We have been involved in this field for a number of years and have performed high-throughput screens to identify the first small molecule inhibitors of protein methyltransferases. These methyltransferases target multiple substrates, and thus regulate many arms of an epigenetic pathway. The methylation of different substrates often generates docking sites for effector proteins that harbor binding domains (chromo, tudor, PHD, MBT and ANK repeats). It has been proposed that the binding sites generated for different proteins by these post-translational modifcations mediate downstream effects on chromatin. Consistent with this theory, di- and tri-methylation of histone H3K9 facilitates the binding of heterochromatin protein HP1. The HP1 protein harbors a chromodomain that is responsible for the methyl-dependent interaction between HP1 and lysine 9 of histone H3. HP1 was first described in flies as a heterochromatin associated protein that can regulate gene silencing. It harbors a chromodomain that binds H3K9me3. In addition, it harbors a chromoshadow domain that interacts with a large number of proteins that are involved in heterochromatin formation and gene repression. There are three highly related HP1 isoforms. All three variants are associated with pericentric heterochromatin and it is not clear whether they have specific or redundant functions. MPP8 is also involved in the repression of gene in euchromatic regions (unpublished data) and like HP1 its chromodomain binds H3K9me3. MPP8 harbors an ankyrin repeat region that is likely involved in binding and recruiting interacting proteins with transcriptional repressive function, much like the chromoshadow domain of HP1 does. We hypothesize that by inhibiting specific protein-protein interactions we will be able to develop compounds that block a single arm of an epigenetic pathway. The specificity attained by blocking a single protein-protein interaction will be far greater than that attained by blocking the enzyme that regulates one of many interactions. Low-affinity protein-protein interactions (Kd in the single- to double-digit micromolar range) such as those discussed here have been very difficult to assay by traditional techniques such as fluorescence polarization or fluorescence resonance energy transfer. We have developed a sensitive chemiluminescence-based assay (Quinn, et al. 2009), which serves as the starting point for this project. The following is a validation assay to identify lead compounds that can block methyl-dependent protein-protein interactions (specifically HP1-beta), which can be used as probes to analyze these methyl-driven interactions and perhaps even developed into targeted epigenetic therapies. NIH Chemical Genomics Center [NCGC] NIH Molecular Libraries Probe Centers Network [MLPCN] MLPCN Grant: DA031087 Assay Submitter (PI): Mark Bedford, University of Texas, Medical Anderson Cancer Center, TX
Chromobox protein homolog 1 (Homo sapiens), sequence (P83916 whole entry, looked up): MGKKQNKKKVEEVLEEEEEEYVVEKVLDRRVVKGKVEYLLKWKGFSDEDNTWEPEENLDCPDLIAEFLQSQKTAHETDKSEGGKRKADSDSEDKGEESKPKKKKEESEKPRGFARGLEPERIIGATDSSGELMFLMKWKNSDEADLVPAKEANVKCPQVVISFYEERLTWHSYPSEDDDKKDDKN
To each well, 2 uL of HP1-beta protein (final 50 nM) and 1 uL biotinylated histone peptide trimethylated at Lys9 [b-H3(1-18)K9me3] (final 50 nM) was added in 1x PBS buffer, pH 7.4, containing 0.01% Tween-20 using a nanoliter dispenser. Formation of a protein-peptide complex proceeded at room temperature for 30 min. A Kalypsys pin-tool was employed to transfer 23 nL of library compound solution in DMSO to each well. Aurintricarboxylic acid (ATA) was used as an intraplate control with a 12-point titration in duplicate. Following a 30 min incubation of the protein-peptide complex with compounds at room temperature, a mixture of 40 ug/mL each streptavidin-coated donor and nickel chelate acceptor AlphaScreen beads (final 10 ug/mL) was added in a 1 uL dispense for a final volume of 4 uL. […]
On the technique in general: In Alpha technology, singlet oxygen from a donor bead excites a nearby acceptor bead.
For `COC(=O)c1ccc(NC(=O)CCc2c(C)nn(-c3ccc(N4CCCC4)nn3)c2C)cc1`, the “activity change, negative = inhibition” value was 39.1%. For `COc1ccc(CN(Cc2ccccc2)C(=O)c2ccc(O)cc2)cc1COc1ccc(NC(C)=O)cc1`, the “activity change, negative = inhibition” value is -7.39%. On the same count and under the same terms, the same measure for `CCN(CC)S(=O)(=O)c1cccc(NC(=O)c2ccc(S(=O)(=O)N3CCCC3)cc2)c1`: 42.7%; for `Cc1c(NC(=O)c2cc(=O)c3ccccc3o2)c(=O)n(-c2ccccc2)n1C`: 25.2%. Consider `O=C(Nc1ccc(Br)cc1)c1ccc(Br)c(S(=O)(=O)NCc2ccccc2)c1`, for which the “activity change, negative = inhibition” value is -11%.

For `COc1ccc(Cl)cc1NC(=O)CCC(=O)c1ccc(C)cc1`, the “activity change, negative = inhibition” value is 32.3%.

For `CCOc1ccc(NC(=S)NC(=O)/C=C/c2ccc(OC)cc2)c([N+](=O)[O-])c1`, the “activity change, negative = inhibition” value is -2.89%. `O=C(O)C(c1ccccc1)N1C(=O)/C(=C\c2ccc(-c3cccc(Cl)c3)o2)SC1=S` (centres undefined): the Potency is 39.8 µM (active).

Regarding `COc1ccc(-c2nnc(SCC(=O)Nc3ccc(C(C)C)cc3)nc2-c2ccc(OC)c(OC)c2)cc1OC`, the “activity change, negative = inhibition” value is 25%. Consider `COc1ccc(C2Nc3ccc(NC(=O)COC(C)=O)cc3C(=O)N2Cc2ccccc2)cc1COc1ccc(NC(C)=O)cc1` (centres undefined), for which the “activity change, negative = inhibition” value is 33.9%. The same measure, in the same setting: as for `O=C1CN(Cc2ccccc2)S(=O)(=O)c2ccccc21`, the figure is 24.1%. Still for that read-out and setting: the same measure for `Cc1nnc(C)n1-c1ccc(C(=O)Nc2cccc(Br)c2)cc1`: 29% [at 57 µM]. As for `Nc1ccc2nc3c(=O)[nH]c(=S)[nH]c3nc2c1`, the Potency is 2 µM (active).

Take `CCCNc1ncnc2c1c(-c1ccccc1)cn2-c1ccc(OCC)cc1`: the “activity change, negative = inhibition” value was 18%.

As to `COc1ccc(NC(=O)CN(C)C(=O)c2ccc(NC3CC3)c([N+](=O)[O-])c2)cc1`, the “activity change, negative = inhibition” value was -5.96%. Same read-out and setting: the same measure for `COC(=O)c1ccccc1NC(=O)Cn1c(=O)n(-c2cccc(C(F)(F)F)c2)c(=O)c2c(C)c(C)sc21`: 12.3%; for `CCOc1ccccc1N(C)C(=O)c1cc2c(s1)-c1ccccc1OC2`: 26.3%; for `C=CCCN(C(Cc1ccccc1)C(=O)OC)S(=O)(=O)c1cc(Br)ccc1Br` (centres undefined): 59.4%.

For `COc1ccc2c(c1)CCc1c(C(=O)Nc3cc(C)ccc3O)noc1-2`, the “activity change, negative = inhibition” value was 27.4%. Still for that read-out and setting: as for `CCOC(=O)N1CCc2c(sc3c2c(=O)n(-c2ccc(CC)cc2)c(=O)n3C)C1`, the figure is 46.1%; as for `O=C(CN1CCN(c2cccc(Cl)c2)CC1)Nc1ccc(S(=O)(=O)N2CCOCC2)cc1`, 24%.

With `O=c1[nH]c2ccccc2n2c(-c3ccccc3)nnc12`, the Potency was 5.62 µM (active). For the molecule `COc1cc2c3c(c1)/C(=C1/SC(=S)NC1=O)C(=O)N3C(C)(C)C=C2C`, the Potency was 10 µM (active). The same measure, in the same setting: the same measure for `COC(=O)C1=C(C)N(c2ccc(Br)cc2)C(=O)/C1=C\c1ccco1`: 44.7 µM (active). `Cc1ccccc1Nc1c(-c2ccccc2)nc2ncccn12`: the “activity change, negative = inhibition” value is 33.7%. On the same count and under the same terms, as for `CCOC(=O)c1c(NC(C)=O)c2c3c(sc2n1Cc1c(C)cc(C)cc1C)CCCC3`, the figure is 52.9%; as for `N#Cc1cc2[nH]c(=O)c(=O)[nH]c2cc1[N+](=O)[O-]`, 2.3%; as for `Cc1ccc(NC(=O)Cn2cnc3nc4c(cc3c2=O)CCCC4)cc1Cl`, 20.7% [at 57 µM].

`COC(=O)c1ccccc1NC(=O)C(Cc1ccccc1)N1Cc2ccccc2C1=O` (centres undefined): the “activity change, negative = inhibition” value was 44.1%. On the same count and under the same terms, the same measure for `Cc1ccc(NC(=O)C(=O)NCC(c2cccnc2)N2CCOCC2)cc1` (centres undefined): 36.9%; for `COc1cc(Cl)cc(C2NC(=O)NC(C)=C2C(=O)NCc2ccccc2)c1O` (centres undefined): 10.7%.

For the molecule `CCCN(C(=O)Cn1ncc2c([nH]c3ccc(C)cc32)c1=O)c1ccccc1C`, the “activity change, negative = inhibition” value was 5.82%. Consider `Oc1ccc(N2CCN(C(=S)NCc3ccccc3)CC2)cc1`, for which the “activity change, negative = inhibition” value is -18.1%. On to `CC1=C(c2ccc(C)c(C)c2)S(=O)(=O)NC1=NCc1ccccc1Cl`, for which the “activity change, negative = inhibition” value is -2.94%. With `Cc1cccc(-n2c(N)c(C(=O)N3CCN(C)CC3)sc2=S)c1`, the Potency is 7.94 µM (active).

As to `NC1=NOC(=O)C1C1CCCCC1` (centres undefined), the Potency was 5.01 µM (active). As for `Cc1cccc(N2CCN(C(=O)c3ccccc3NC(=O)C3CCCCC3C(=O)O)CC2)c1` (centres undefined), the “activity change, negative = inhibition” value was 23.8%. Still for that read-out and setting: the same measure for `COc1ccc(CCN2C(=O)N(c3cccc(OC)c3)C(=O)C2CC(=O)Nc2ccccc2)cc1` (centres undefined): 46.9%. Still for that read-out and setting: as for `COc1cccc(N2CCN(c3ccc4nnc(CCC(=O)N5CCN(C)CC5)n4n3)CC2)c1`, the figure is 12% [at 57 µM]. On the same count and under the same terms, the same measure for `CC(=O)Nc1ccc(S(=O)(=O)N2CCCC2C(=O)O)cc1` (centres undefined): 22.7%.

Consider `CC(=O)N(C1=C(Cl)C(=O)c2ccccc2C1=O)c1ccc(C(=O)O)cc1`, for which the Potency is 7.94 µM (active). On to `Cc1ccc(OCC(=O)Oc2ccccc2[N+](=O)[O-])cc1`, for which the “activity change, negative = inhibition” value is 20.1%.

For the molecule `Cc1ccccc1C(=O)Nc1ccc(N2CCCCCC2)cc1`, the Potency was 35.5 µM (active).

Consider `O=C(NCc1ccccc1)c1cccc(NC(=O)N2CCSc3ncccc32)c1`, for which the “activity change, negative = inhibition” value was 45.2%. On the same count and under the same terms, as for `Cn1c(CCCOc2ccc(Cl)cc2Cl)n[nH]c1=S`, the figure is -3.23%.

For `N#C/C(=C\C1=C(N2CCOCC2)C(=C\c2ccccc2)/CC1)C(=O)Nc1ccccc1F`, the Potency was 7.08 µM (active).

On to `Cc1ccccc1CS(=O)(=O)CC1Nc2ccc(C(=O)NCc3ccc(Cl)cc3)cc2NC1=O` (centres undefined), for which the “activity change, negative = inhibition” value was 7.19%. In the case of `COc1ccc(NC(=O)CSc2nccn2Cc2ccc3c(c2)OCO3)cc1`, the “activity change, negative = inhibition” value was 6.57% [at 57 µM].

With `CCCCNC(=O)Cn1c(SCc2cccc(Cl)c2)nc2ccncc21`, the “activity change, negative = inhibition” value is 22.8% [at 57 µM].
